Source: PubChem (several laboratories)
Rin1-Abl PPI inh – inhibitors of Rin1-Abl protein binding, primary screen, biochemical, TR-FRET; Tyrosine-protein kinase ABL1 (Homo sapiens) + Ras and Rab interactor 1 (Homo sapiens), …; inhibition, % at 7.35 µM; hit rate 0.4% among 360,000; AID 588664, 2011; in the data active = inhibition above about 5%, passing the limit was not always enough
IDE cell inh – human IDE inhibitors in live cells, primary screen, fluorescence polarization, HEK cells, FAbetaB substrate; Insulin-degrading enzyme (Homo sapiens), P14735; FAbetaB cleavage; inhibition, % at 5.59 µM; hit rate 0.41% among 320,000; AID 434962, 2010;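 active = percent inhibition above the average of all tested compounds plus 3 SD, set per screening campaign, cut at about 16% in these data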;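 note: IDE supplied by intact live HEK cells; FP after avidin binding of uncleaved biotin substrate so inhibition keeps polarization high; 0% = DMSO wells and 100% = 60 µM reference IDE inhibitor Ii1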
Target sequence (P14735 whole entry, looked up): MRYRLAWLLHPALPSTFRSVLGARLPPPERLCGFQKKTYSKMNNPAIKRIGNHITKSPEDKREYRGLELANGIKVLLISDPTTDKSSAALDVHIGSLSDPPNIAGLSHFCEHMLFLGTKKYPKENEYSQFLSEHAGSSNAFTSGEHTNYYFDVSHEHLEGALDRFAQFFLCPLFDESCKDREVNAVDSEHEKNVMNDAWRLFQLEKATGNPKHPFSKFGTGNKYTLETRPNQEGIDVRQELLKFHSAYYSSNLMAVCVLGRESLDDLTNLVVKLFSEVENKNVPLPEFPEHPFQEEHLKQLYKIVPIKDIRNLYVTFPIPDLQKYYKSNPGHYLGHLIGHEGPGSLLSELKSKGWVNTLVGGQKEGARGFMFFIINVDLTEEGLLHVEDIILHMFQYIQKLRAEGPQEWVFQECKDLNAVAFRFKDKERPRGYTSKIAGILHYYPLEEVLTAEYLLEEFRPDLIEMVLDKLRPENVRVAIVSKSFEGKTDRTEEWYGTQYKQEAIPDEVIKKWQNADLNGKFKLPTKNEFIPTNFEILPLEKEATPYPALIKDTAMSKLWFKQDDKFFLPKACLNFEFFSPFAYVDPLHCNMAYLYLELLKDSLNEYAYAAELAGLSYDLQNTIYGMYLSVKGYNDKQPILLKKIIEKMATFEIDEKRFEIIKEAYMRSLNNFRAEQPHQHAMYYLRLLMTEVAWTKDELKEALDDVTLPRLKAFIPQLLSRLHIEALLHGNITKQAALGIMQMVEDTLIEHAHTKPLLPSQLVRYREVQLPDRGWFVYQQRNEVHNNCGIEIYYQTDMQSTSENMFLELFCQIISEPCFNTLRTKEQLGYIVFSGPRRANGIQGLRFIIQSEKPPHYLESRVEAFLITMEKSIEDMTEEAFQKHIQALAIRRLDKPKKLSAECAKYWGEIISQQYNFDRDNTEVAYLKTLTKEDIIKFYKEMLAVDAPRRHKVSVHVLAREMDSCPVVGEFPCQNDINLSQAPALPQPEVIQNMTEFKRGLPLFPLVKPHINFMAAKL
Rpn11 inh – Rpn11 (PSMD14) deubiquitinase inhibitors, primary screen, biochemical, fluorescence polarization, uHTS | human 26S proteasome, Ub4-pepOG fluorescence polarization; 20S core pre-blocked with epoxomicin | inhibition, % at 20 µM | hit rate 0.59% among 360,000 | AID 588493, 2011;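 active = inhibition at 20 µM, scaled to each plate's controls, above about 33%, limit read from the data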
IDE act – human IDE activators in live cells, primary screen, fluorescence polarization, HEK cells, FAbeta-B substrate. FAbeta-B cleavage; 0% vehicle, 100% cell-free pure enzyme wells. AID 493087, 2011. hit rate 0.073% among 340,000. activation, % at 5.96 µM;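 active = activation above the mean of all tested compounds plus 3 SD, set per screening campaign, cut at about 17% in these data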
TPT1 inh – Candida albicans TPT1 enzyme inhibitors, primary screen, biochemical, fluorescence polarization; inhibition, % at 5 µM; hit rate 0.81% among 300,000; recombinant caTPT1, FP RNA substrate dephosphorylation; tRNA 2'-phosphotransferase TPT1 (Candida albicans SC5314);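 active = inhibition above the mean of all tested compounds plus 3 SD, set per screening campaign, cut at about 24% in these data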;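 note: plate controls were DMSO alone for no effect and ferristatin control at 100 nM for full effect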
Calb FLC – C. albicans growth inhibition with fluconazole, primary screen, CaCi-2 strain, Alamar Blue fluorescence; hit rate 0.57% among 300,000; C. albicans CaCi-2 (fluconazole-resistant clinical isolate) + fluconazole, 48 h; growth inhibition, % (no concentration beside the values);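 active = growth inhibition above about 58% in most replicates, limit read from the data, passing the limit was not always enough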;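 note: all wells also contain fluconazole at 8 µg/ml as a sub-toxic cotreatment; 0% = median of DMSO wells and 100% = median of geldanamycin control wells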
Rpn11 inh conf – Rpn11 (PSMD14) deubiquitinase inhibitors, confirmation, biochemical, fluorescence polarization, single concentration | hit rate 29% among 1,900 | inhibition, % at 20 µM | shares compounds with Rpn11 inh | purified human 26S proteasome, Ub4-pepOG fluorescence polarization; proteasome pretreated with epoxomicin
MMP-2 counter – MMP-2 enzyme inhibition, confirmation, counter-screen for RPN11 inhibitor project, biochemical, fluorescence, single concentration. shares compounds with Rpn11 inh. recombinant MMP-2, FRET peptide cleavage fluorescence. inhibition, % at 20 µM. hit rate 4% among 1,900. AID 602330, 2012;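 note: human MMP-2 activated beforehand with APMA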
Thrombin FP – bovine thrombin protease inhibition, confirmation, counter-screen for Rpn11 inhibitor project, biochemical, fluorescence polarization, single concentration. hit rate 13% among 1,900. shares compounds with Rpn11 inh. inhibition, % at 20 µM. bovine thrombin cleavage of Ub4-pepOG;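 active = mean inhibition at least 40% at 20 µM, or signal 3 deviations below plate average, so some actives read negative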;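 note: plate controls were thrombin with DMSO for no effect and buffer wells lacking thrombin for full effect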
An asterisk follows results filed as active; · = not tested or not shown; + = active, no number. Hits are enriched below; roughly 2.3% of the tested compounds scored in any of these assays. Cut-off read from the data, not from the text of the source, unless noted: active = inhibition above about 40%; inactive = the rest.

SMILES	Rin1-Abl PPI inh	IDE cell inh	Rpn11 inh	IDE act	TPT1 inh	Calb FLC	Rpn11 inh conf	MMP-2 counter	Thrombin FP
COc1ccc(CCn2c(=N)c(C(=O)NC3CCCC3)cc3c(=O)n4ccccc4nc32)cc1	-6	0	-2	2	2	-2	·	·	·
Cc1ccc(C(=O)NCC(=O)OCC(=O)Nc2cc(S(=O)(=O)N3CCOCC3)ccc2C)cc1	3	-3	1	-5	-1	-9	·	·	·
CCOc1ccc(/C=C2\SC(=S)N(CCC(=O)Nc3ccc(C(=O)O)cc3)C2=O)cc1	4	8	44*	6	-1	-3	15	-42	-16
O=C(O)c1ccccc1-c1ccc(C=c2sc3nc4cc(Br)cnc4n3c2=O)o1	0	·	+	·	·	·	+	70*	184*
Cc1ccccc1N=Nc1ccc(O)c2ncccc12	0	7	20	7	-3	-9	·	·	·
Oc1ccc(C=NN=C2c3ccccc3-c3ccccc32)c(O)c1	0	·	74*	-20	·	·	58*	-19	49*
O=c1[nH]c(CN2CCN(c3ccccc3)CC2)nc2scc(-c3ccccc3)c12	-1	2	41*	-3	10	-16	14	9	-5
COc1ccc(N(CC(=O)NC2CCCC2)C(=O)CCC(=O)Nc2cc(C)on2)cc1OC	2	3	1	2	0	0	·	·	·
COC(=O)c1ccc(S(=O)(=O)NNC(=O)c2ccc(S(=O)(=O)N3CCCCC3)cc2)cc1	0	7	-1	1	3	-9	·	·	·
O=S(=O)(O)c1ccc2c(c1)C(C(Cl)(Cl)Cl)OC(C(Cl)(Cl)Cl)O2 (stereo not drawn)	0	·	-2	7	·	·	·	·	·
O=C(N/N=C/c1ccncc1)c1ccc(NC(=O)c2cccc(Cl)c2)cc1	2	8	52*	-10	5	-6	19	-32	-10
COc1ccc(-c2nn(CCC(=O)O)cc2/C=C2\SC(N)=NC2=O)cc1	-4	-5	47*	3	11	-3	38	-5	31
Cc1ccc(NC(=O)NC(=O)COc2ccccc2C(N)=O)c(C)c1	0	-2	-3	0	·	·	·	·	·
CC(=O)Oc1ccccc1/C=C/c1nc2ccccc2c(=O)o1	-1	6	26	-3	0	-2	·	·	·
Cc1ccc(S(=O)(=O)/N=C2/NC(=O)/C(=C/c3ccc(Br)o3)S2)cc1	-3	-2	61*	-2	16	9	28	-8	18
Cc1cccc(C)c1C(O)c1ncc(-c2cccc(C(F)(F)F)c2)[nH]1 (stereo not drawn)	-6	·	5	·	·	·	·	·	·
Cc1nnc(C)c2c(C)n(C(c3ccccc3)c3ccccc3)c(C)c12	-4	-9	43*	7	20	-3	-19	-36	-9
Cc1ccc(-c2c(C(=O)Nc3ccccc3C)c(C)[nH]c(=S)c2C#N)o1	-33	5	18	·	8	-18	·	·	·
CC(=O)N(/N=C1\Sc2ccccc2C1=O)c1ccccc1C	-2	5	39*	1	3	0	5	-44	9
CC(C(=O)Nc1ccc(C(=O)O)c(O)c1)N1C(=O)/C(=C\c2ccco2)SC1=S (stereo not drawn)	6	12	74*	-5	15	-2	45*	34	-6
O=Cc1cn(-c2ccccc2)nc1-c1cc2cc(O)ccc2oc1=O	-5	2	111*	2	7	4	42*	13	34
CCNC(=O)/C(C#N)=C/c1c(N2CCCCCC2)nc2ccccn2c1=O	-1	1	4	1	1	-1	·	·	·
CCOc1cc2sc(N3CCC(C(=O)NCCCN4CCCC4=O)CC3)nc2cc1Br	4	-1	3	-7	-3	-8	·	·	·
NS(=O)(=O)c1ccc(CCNC(=O)C(=O)NCC2OCCN2S(=O)(=O)c2ccc(F)cc2)cc1 (stereo not drawn)	3	5	-2	1	-1	3	·	·	·
CC(=O)Nc1ccc(-c2ccnc3c2CC(C)(C(=O)NCCc2ccccc2)O3)cc1 (stereo not drawn)	-1	·	7	·	·	·	·	·	·
SMILES	Rin1-Abl PPI inh	IDE cell inh	Rpn11 inh	IDE act	TPT1 inh	Calb FLC	Rpn11 inh conf	MMP-2 counter	Thrombin FP
Cc1csc(SCC(=O)NC(=O)NCc2ccccc2)n1	0	3	183*	4	-2	-4	-10	15	6
Cc1ccc(N(CC(=O)NCCSCc2ccco2)S(=O)(=O)c2ccc(C)cc2)cc1	0	2	53*	6	0	6	21	15	8
CCOc1cc(/C=C2\CN(CC)C/C(=C\c3ccc(O)c(OCC)c3)C2=O)ccc1O	5	2	8	0	4	2	·	·	·
C#CCn1cc2c(c1-c1ccccc1)c(=O)n(C)c(=O)n2C	-4	·	5	·	·	·	·	·	·
CN1/C(=C\C(=S)NC(=O)c2ccccc2Cl)C(C)(C)c2ccccc21	-2	3	86*	2	14	-9	11	42*	-6
COc1ccc2nc(SCC(N)=O)cc(C)c2c1	0	4	8	5	0	1	·	·	·
O=C(O)c1cccc(NC2=Nc3cccc4cccc2c34)c1	-1	6	2	2	7	1	·	·	·
Cc1cc(CSc2ccc(Cl)cc2)ccc1N	-4	·	3	5	·	·	·	·	·
Cc1onc(-c2c(F)cccc2Cl)c1C(=O)OCC(=O)c1c[nH]c2ccccc12	2	0	58*	-6	2	-4	20	-28	-11
NC1=NC(=O)/C(=C/c2cn(CCC(=O)O)nc2-c2ccc(Cl)cc2)S1	-7	6	43*	1	16	5	46*	-3	32
COCCOC(=O)C1=C(C)NC(=O)NC1c1ccc(-c2cc(Cl)ccc2Cl)o1 (stereo not drawn)	4	4	46*	·	3	-5	33	-27	16
